# Measurements taken from ChEMBL document CHEMBL1201862, “PubChem BioAssay data set” (2004).
# Out of some 58,000 sequences screened, about 3,600 (6.2%) were called active. No stated cut-off is given here; in the data, active = GI50 up to about 1.1 µM and inactive = higher. Only a selection was taken, and actives are over-represented in it overall. Measured potencies and affinities stand elsewhere.
# System: NCI-H23
row,Substance,GI50 [µM]
1,"mu-(1,7-nanodiamine-N,N')bis-(cis-aminedichloroplatimum (II)), CHEMBL2146215",4.37
2,"[Bis(aminomethyl)pentamethylenesilane]tetrachloropaltinum(IV), CHEMBL2146204",1.51
3,"CISPLATIN, CHEMBL11359",0.783
4,"[Bis(aminomethyl)pentamethylenesilane]dichloropaltinum(II), CHEMBL2146202",4.59
5,"[Bis(aminomethyl)dimethylsilane]tetrachloroplatinum(IV), CHEMBL2146190",3.98
6,"[Bis(aminomethyl)tetramethylenesilane]dichloropaltinum(II), CHEMBL2146205",13.5
7,"[Bis(aminomethyl)tetramethylenesilane]tetrachloropaltinum(IV), CHEMBL2146189",3.33
8,"[Bis(aminomethyl)diethylsilane]tetrachloroplatinum(IV), CHEMBL2146203",2.79
